A short description of assay [1]: NCI Yeast Anticancer Drug Screen. Data for the rad50 strain (AID 155).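 Further: 0% = growth of vehicle-only cultures of the same strain.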 As to conditions: S. cerevisiae rad50 strain growth inhibition, active compounds read high. A digest of the protocol: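 Genetically altered yeast (DNA repair pathway); compound treatment; growth inhibition vs vehicle ctrl.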
A short description of assay [2]: NCI Yeast Anticancer Drug Screen. Data for the mec2-1 strain (AID 157). As to conditions: S. cerevisiae mec2-1 strain, active compounds read high. The method, boiled down:
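mec2-1 yeast strain, carrying an alteration in DNA damage repair or cell cycle control, was exposed to compounds; growth inhibition was measured relative to vehicle-treated controls.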

Assay [3] is described as follows: NCI Yeast Anticancer Drug Screen. Data for the sgs1 mgt1 strain (AID 161).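 Further: 0% = growth of cultures given vehicle only.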 As to conditions: S. cerevisiae sgs1 mgt1 strain, active compounds read high. A digest of the protocol: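 This yeast growth screen uses a strain with defined DNA-repair lesions; compound-treated growth is compared with vehicle-treated growth.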
Assay [4] is described as follows: NCI Yeast Anticancer Drug Screen. Data for the cln2 rad14 strain (AID 165).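 Further: 0% = growth equal to vehicle treated cultures.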 As to conditions: S. cerevisiae cln2 rad14 strain, active compounds read high. The method, boiled down: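 Yeast carrying cln2 and rad14 alterations (cell cycle control and DNA damage repair) were exposed to compounds. Growth inhibition was measured against vehicle-treated controls.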
Assay [5] can be described thus: NCI Yeast Anticancer Drug Screen. Data for the bub3 strain (AID 167). As to conditions: S. cerevisiae bub3 mutant strain, active compounds read high. The method, boiled down: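 Yeast carrying a defined mutation is treated with each compound, and growth is compared with that of vehicle-exposed cells to give inhibition.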
Assay [6] is described as follows: NCI Yeast Anticancer Drug Screen. Data for the mlh1 rad18 strain (AID 175). To be noted: S. cerevisiae mlh1 rad18 strain growth inhibition, active compounds read high. The method, boiled down:
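Growth inhibition of the yeast strain was measured after compound exposure and expressed relative to vehicle-treated controls. The strain carries defined defects in DNA damage repair.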

The mark [7] stands for this setting: at 5.0 µM (retest, dose inferred, filed as 0.5).
The mark [8] stands for this setting: at 50.0 µM (retest, dose inferred, filed as 5.0).

About 79,000 compounds went through this panel and 15% of them were active in at least one assay; those are over-represented in the sample as a whole. Unmarked numbers belong to inactive results. Calls of active or inactive are those of the source. No stated cut-off is given here; in the data, active means growth inhibition above about 70%; inactive means the rest.

In the case of `O=C(c1ccc(Cl)cc1)c1ccc([N+](=O)[O-])cc1`, the growth inhibition in assay [1] (setting [7]) is 13%; in assay [1] (setting [8]), -4%; in assay [1] (at 50.0 µM), 5.35%; in assay [2] (setting [7]) it was -4%; in assay [2] (setting [8]), 1%; in assay [2] (at 50.0 µM), -16.4%. Besides, the growth inhibition in assay [3] (setting [7]) was 4%; in assay [3] (setting [8]), -14%; in assay [3] (at 50.0 µM), 4.6%; in assay [4] (setting [7]), -3%; in assay [4] (setting [8]) it was 1%; in assay [4] (at 50.0 µM) it was -2.2%. Also, the growth inhibition in assay [5] (setting [7]) is 3%; in assay [5] (setting [8]) it was 31%; in assay [5] (at 50.0 µM), 74.5% (active); in assay [6] (setting [7]), -3%; in assay [6] (setting [8]), 7%; in assay [6] (at 50.0 µM), 8.05%.

Turning to `Cc1ccc(NC(=O)Oc2ccc(C(C)(C)C)cc2Br)cc1NC(=O)Oc1ccc(C(C)(C)C)cc1Br`, the growth inhibition in assay [1] (setting [7]) was 8%; in assay [1] (setting [8]), 26%; in assay [1] (at 50.0 µM), 40.1%; in assay [2] (setting [7]), -4%; in assay [2] (setting [8]) it was 13%; in assay [2] (at 50.0 µM), 60%. The growth inhibition in assay [3] (setting [7]) is 3%; in assay [3] (setting [8]), 14%; in assay [3] (at 50.0 µM), 49.7%; in assay [4] (setting [7]) it was 2%; in assay [4] (setting [8]), 11%; in assay [4] (at 50.0 µM) it was 19.9%. Moreover, the growth inhibition was 0% in assay [5] (setting [7]); 28% in assay [5] (setting [8]); 28.4% in assay [5] (at 50.0 µM); 4% in assay [6] (setting [7]); 53% in assay [6] (setting [8]); 79.2% (active) in assay [6] (at 50.0 µM).

Regarding `OC(CCN1CCOCC1)c1ccc(Sc2ccccc2)cc1` (stereo not given), the growth inhibition was 55% in assay [1] (setting [7]); 29% in assay [1] (setting [8]); 98% (active) in assay [1] (at 50.0 µM); 46% in assay [2] (setting [7]); 21% in assay [2] (setting [8]); 98.9% (active) in assay [2] (at 50.0 µM). Also, the growth inhibition was 61% in assay [3] (setting [7]); 59% in assay [3] (setting [8]); 98.6% (active) in assay [3] (at 50.0 µM); 53% in assay [4] (setting [7]); 15% in assay [4] (setting [8]); 67.1% in assay [4] (at 50.0 µM). The growth inhibition in assay [5] (setting [7]) is 88% (active); in assay [5] (setting [8]), 88% (active); in assay [5] (at 50.0 µM), 99.3% (active); in assay [6] (setting [7]), 62%; in assay [6] (setting [8]), 58%; in assay [6] (at 50.0 µM), 97.2% (active).

In the case of `O=c1c(O)c(-c2ccc(Cl)cc2)oc2cc(O)ccc12`, the growth inhibition in assay [1] (setting [7]) was 4%; in assay [1] (setting [8]), 52%; in assay [1] (at 50.0 µM) it was 88.7% (active); in assay [2] (setting [7]), 2%; in assay [2] (setting [8]), 86% (active); in assay [2] (at 50.0 µM), 77.7% (active). For the same molecule, the growth inhibition is 1% in assay [3] (setting [7]); 54% in assay [3] (setting [8]); 89.7% (active) in assay [3] (at 50.0 µM); -7% in assay [4] (setting [7]); -2% in assay [4] (setting [8]); -9.3% in assay [4] (at 50.0 µM). For the same molecule, the growth inhibition in assay [5] (setting [7]) was 3%; in assay [5] (setting [8]), 51%; in assay [5] (at 50.0 µM) it was 59.5%; in assay [6] (setting [7]) it was 7%; in assay [6] (setting [8]) it was 50%; in assay [6] (at 50.0 µM), 91.5% (active).

In the case of `O=C(O)c1c(-c2ccccc2)cc(-c2ccccc2)cc1-c1ccccc1`, the growth inhibition is 93% (active) in assay [1] (setting [7]); 98% (active) in assay [1] (setting [8]); 99.1% (active) in assay [1] (at 50.0 µM); 90% (active) in assay [2] (setting [7]); 98% (active) in assay [2] (setting [8]); 99.2% (active) in assay [2] (at 50.0 µM). In addition, the growth inhibition in assay [3] (setting [7]) is 93% (active); in assay [3] (setting [8]) it was 99% (active); in assay [3] (at 50.0 µM), 99.3% (active); in assay [4] (setting [7]), 90% (active); in assay [4] (setting [8]) it was 98% (active); in assay [4] (at 50.0 µM) it was 97.8% (active). The growth inhibition in assay [5] (setting [7]) was 88% (active); in assay [5] (setting [8]), 95% (active); in assay [5] (at 50.0 µM), 98.2% (active); in assay [6] (setting [7]) it was 92% (active); in assay [6] (setting [8]) it was 98% (active); in assay [6] (at 50.0 µM), 98.9% (active).

Take `Cc1ccc(S(=O)(=O)c2cc(O)c(O)c3ccc(Br)cc23)cc1`: the growth inhibition in assay [1] (setting [7]) is 13%; in assay [1] (setting [8]), 97% (active); in assay [1] (at 50.0 µM), 79.5% (active); in assay [2] (setting [7]) it was 9%; in assay [2] (setting [8]), 98% (active); in assay [2] (at 50.0 µM), 98.5% (active). Further, the growth inhibition is 16% in assay [3] (setting [7]); 98% (active) in assay [3] (setting [8]); 92.9% (active) in assay [3] (at 50.0 µM); -1% in assay [4] (setting [7]); 97% (active) in assay [4] (setting [8]); 95.4% (active) in assay [4] (at 50.0 µM). Besides, the growth inhibition in assay [5] (setting [7]) is -4%; in assay [5] (setting [8]), 97% (active); in assay [5] (at 50.0 µM), 83.8% (active); in assay [6] (setting [7]), 9%; in assay [6] (setting [8]), 97% (active); in assay [6] (at 50.0 µM), 97.9% (active).

In the case of `Clc1ccc(Cl)c(SCCCN2CCNCC2)c1`, the growth inhibition was 36% in assay [1] (setting [7]); 65% in assay [1] (setting [8]); 79.7% (active) in assay [1] (at 50.0 µM); 0% in assay [2] (setting [7]); 32% in assay [2] (setting [8]); 48.2% in assay [2] (at 50.0 µM). The growth inhibition is 35% in assay [3] (setting [7]); 65% in assay [3] (setting [8]); 54.2% in assay [3] (at 50.0 µM); 6% in assay [4] (setting [7]); 39% in assay [4] (setting [8]); 40% in assay [4] (at 50.0 µM). The growth inhibition in assay [5] (setting [7]) is 18%; in assay [5] (setting [8]), 59%; in assay [5] (at 50.0 µM) it was 82.4% (active); in assay [6] (setting [7]), 23%; in assay [6] (setting [8]), 43%; in assay [6] (at 50.0 µM), 74.4% (active).

As to `CCOC(=O)N(c1ccccc1)N(CC)C(=O)/C(C)=N/Nc1ccc([N+](=O)[O-])cc1`, the growth inhibition in assay [1] (setting [7]) is 6%; in assay [1] (setting [8]), 93% (active); in assay [1] (at 50.0 µM), 97.7% (active); in assay [2] (setting [7]), 5%; in assay [2] (setting [8]), 94% (active); in assay [2] (at 50.0 µM), 95.8% (active). For the same molecule, the growth inhibition in assay [3] (setting [7]) was 9%; in assay [3] (setting [8]), 94% (active); in assay [3] (at 50.0 µM) it was 97.7% (active); in assay [4] (setting [7]), 10%; in assay [4] (setting [8]), 95% (active); in assay [4] (at 50.0 µM), 92.2% (active). The growth inhibition in assay [5] (setting [7]) is -10%; in assay [5] (setting [8]) it was 92% (active); in assay [5] (at 50.0 µM), 95.8% (active); in assay [6] (setting [7]), -1%; in assay [6] (setting [8]), 94% (active); in assay [6] (at 50.0 µM) it was 97% (active).

With `COc1cc2c(cc1O)CCCCC2`, the growth inhibition in assay [1] (setting [7]) was 4%; in assay [1] (setting [8]), 4%; in assay [1] (at 50.0 µM), 41.1%; in assay [2] (setting [7]), 3%; in assay [2] (setting [8]), -2%; in assay [2] (at 50.0 µM), -29.2%. The growth inhibition in assay [3] (setting [7]) is 1%; in assay [3] (setting [8]), 8%; in assay [3] (at 50.0 µM), 6.9%; in assay [4] (setting [7]), -2%; in assay [4] (setting [8]) it was -7%; in assay [4] (at 50.0 µM), 0%. The growth inhibition in assay [5] (setting [7]) was -4%; in assay [5] (setting [8]) it was 0%; in assay [5] (at 50.0 µM), -7.5%; in assay [6] (setting [7]), -3%; in assay [6] (setting [8]), 3%; in assay [6] (at 50.0 µM), 43%.

Regarding `CC(C)=CCC(CC=C(C)C)c1ccncc1` (tested in a mixture with another compound), the growth inhibition in assay [1] (setting [7]) was 16%; in assay [1] (setting [8]) it was 99% (active); in assay [1] (at 50.0 µM), 99.2% (active); in assay [2] (setting [7]), 15%; in assay [2] (setting [8]) it was 99% (active); in assay [2] (at 50.0 µM) it was 99.5% (active). The growth inhibition in assay [3] (setting [7]) was -92%; in assay [3] (setting [8]), 100% (active); in assay [3] (at 50.0 µM) it was 99.5% (active); in assay [4] (setting [7]) it was 5%; in assay [4] (setting [8]) it was 98% (active); in assay [4] (at 50.0 µM), 99.4% (active). Moreover, the growth inhibition was 21% in assay [5] (setting [7]); 99% (active) in assay [5] (setting [8]); 98.8% (active) in assay [5] (at 50.0 µM); 49% in assay [6] (setting [7]); 99% (active) in assay [6] (setting [8]); 99.5% (active) in assay [6] (at 50.0 µM).

For the origin of these results see PubChem BioAssay (NCI).
